Most compounds without a hit are left out; they make up all but 19% or so of the library.
HT1080 IDH1KD tx: qHTS for induction of synthetic lethality in tumor cells producing 2HG: qHTS for the HT-1080-IDH1KD cell line; HT-1080 IDH1 knockdown viability, ATP luminescence, 48 h; Potency, µM (doses to about 46.1 µM), without a hit: top-dose activity, negative = toxicity, usual class: cytotoxic; actives 2% (n = 360,000);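 further: potency means the concentration at half of the fitted maximal effect; 0% = DMSO wells and -100% = cell-free medium wells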
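IDH1KD HT-1080 cells, 750/well, RPMI + 5% FBS; compound pinned after 2 h settling; 48 h, 37 °C; CellTiter-Glo luminescence; % activity normalised to DMSO and no-cell wells; curves fitted, classed by r2 and efficacy.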
DT40 TDP1 no CPT: qHTS for Inhibitors of human tyrosyl-DNA phosphodiesterase 1 (TDP1): qHTS in cells in absence of CPT; DT40 Tdp1-/- hTDP1 cells, no CPT, ATP luminescence, 48 h; Potency, µM (doses to about 46.2 µM), inactives show at the top dose activity change, negative = growth inhibition, actives largely listed as inhibitors; actives 15% (n = 420,000); AID 686978, 2013; further: potency means the concentration at half of the fitted maximal effect; nearly all actives have a fitted effect of over 55% in size
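Seeded 400 DT40-hTDP1 cells/well (vehicle DMSO, no 20 nM CPT); pinned compounds; ≥48 hr at 37 °C; CellTiter-Glo luminescence as viability measure.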
IL-1B inflam inh: qHTS for Inhibitors of Inflammasome Signaling: IL-1-beta AlphaLISA Primary Screen. AID 743279, 2014. THP-1 LPS/ATP IL-1B secretion, AlphaLISA, 16 h; active compounds read low. activity change, % at 57.5 µM. actives 4.7% (n = 360,000); in the data active means activity change below about -50%; inconclusive means mostly about -30% to -49%
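Secreted IL-1B measured by AlphaLISA bead assay after 16 h compound exposure of THP-1 cells; compounds (final up to 57.5 uM) added 1 h before LPS (250 ng/mL) and ATP (1.25 mM) stimulation; lower signal means less secretion.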
TDP1 cell CPT: qHTS for Inhibitors of human tyrosyl-DNA phosphodiesterase 1 (TDP1): qHTS in cells in presence of CPT; chicken DT40 Tdp1-/-;hTDP1 cells + 20 nM CPT, ATP luminescence, 48 h; Potency, µM (doses to about 46.2 µM), without a hit: top-dose activity change, negative = growth inhibition, usual class: inhibitors; actives 12% (n = 420,000); further: potency means the concentration at half of the fitted maximal effect; nearly all actives have a fitted effect of over 55% in size
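Chicken DT40 Tdp1-/- cells stably complemented with human TDP1 were seeded at 400 cells/well in medium containing 20 nM camptothecin, exposed to pin-transferred compounds, and grown at 37 °C for at least 48 hr. Viability was read as ATP luminescence.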
HT1080-NT tox: qHTS for induction of synthetic lethality in tumor cells producing 2HG: qHTS for the HT-1080-NT fibrosarcoma cell line | AID 686970, 2013 | actives 1.6% (n = 360,000) | HT-1080-NT fibrosarcoma viability, CellTiter-Glo ATP luminescence, 48 h | Potency, µM (titrated, usually from 46.1 µM), without a hit: at the highest dose activity, negative = less viability, most hits filed as cytotoxic;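 further: NT is the 2HG producing partner of a matched IDH1 knockdown line; potency means the concentration at half of the fitted maximal effect; 0% = DMSO-treated cells and -100% = media-only wells without cells; nearly all actives have a fitted effect of over 55% in size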
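Fibrosarcoma NT cells, 750 per well in 5% FBS RPMI, were exposed to compound for 48 hours. Viability: CellTiter-Glo luminescence.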
* = called active by the depositor; ? = inconclusive; nt = not tested or not shown; [ ] = dose if it differs, or a comment. Unless noted, the call rests on the fitted dose curve; in most records, active means well fitted curve in the direction sought with a large enough effect; inconclusive means small, poorly fitted or top-dose-only effect, or another doubt; inactive means no such curve, though single readings can be large; an effect the other way counts as inactive or inconclusive. Unless noted, on the % scale 0 is the no-effect control and ±100 the full control effect.

SMILES	HT1080 IDH1KD tx	DT40 TDP1 no CPT	IL-1B inflam inh	TDP1 cell CPT	HT1080-NT tox
O=C(O)C[C@H]1c2cc(C(F)(F)F)ccc2S(=O)(=O)N1C1CCCCC1	0.8%	-15.8%	-5.0	-5.9%	1.3%
COc1ccc(-c2oc3ncn4nc(COc5ccc(Cl)cc5)nc4c3c2-c2ccc(OC)cc2)cc1	nt	-27.1%	nt	-24.8%	nt
Cc1nc2ccc(NC(=O)c3cc(S(=O)(=O)N4CCOCC4)ccc3C)cc2s1	-7.6%	23.1µM*	-28.9	?	-6.0%
Cc1nc(N)c(CC(Br)CBr)c(Cl)n1 (centres undefined)	-0.5%	7.31µM*	0.0	8.2µM*	-1.1%
CCOc1ccc(CCNC(=O)c2ccc3c(=O)[nH]c4c(C(=O)NC(C)C)sc(=S)n4c3c2)cc1	0.6%	13µM*	8.8	23.1µM*	-1.1%
CN(C)CCNc1cnn(-c2ccccc2)c(=O)c1Cl	-4.4%	-4.5%	27.3	-1.2%	3.5%
Cc1nnc(N2CCC(C(=O)N3CCCCC3)CC2)c2nn(-c3ccccc3)c(C)c12	nt	?	nt	-25.7%	nt
Cc1nc2ccc(NC(=S)NC(C)C)cc2nc1C	9.7%	-18.5%	40.2	-3.7%	0.1%
COc1ccc(CNC(=O)c2cccc3c(-c4ccc(F)c(F)c4)coc23)cc1OC	16.4µM*	11.6µM*	-10.4	20.6µM*	?
Cc1ccc(C)c(C(=O)Nc2nc3ccccc3[nH]2)c1	16.0%	2.31µM*	4.8	?	16.8%
COc1cccc(NS(=O)(=O)c2ccc3[nH]cc(C(=O)N(C)C4CCCCC4)c(=O)c3c2)c1	nt	?	nt	-24.3%	nt
CC(C)N(C(C)C)S(=O)(=O)c1ccc(N2CCc3ccccc3C2)nc1	?	?	-105.6*	?	?
C[C@H](NS(=O)(=O)c1ccc2c(c1)OCCCO2)C(=O)N1CCN(Cc2ccc(C#N)cc2)CC1	-21.9%	-49.6%	0.0	?	-3.8%
COc1ccc(C(=O)Nc2nnc(-c3cccs3)s2)cc1	?	11.6µM*	33.1	10.3µM*	-25.9%
COc1cc(/C=N/NC(=O)CCn2nnc3ccccc32)ccc1O	16.2%	-0.5%	11.7	41.0%	8.8%
O=C(c1cccc(Cl)c1)N1CCCC(Cn2cc(C(=O)N3CCCC3)nn2)C1 (centres undefined)	nt	-13.0%	nt	5.4%[9.04 µM]	nt
CS(=O)(=O)Nc1cccc(-c2ccc3ncnc(NC4CCNCC4)c3c2)c1	nt	-4.9%	nt	-1.2%	nt
Cc1nnc(NC(=O)CSCc2cc(=O)c3ccc(C)c(C)c3[nH]2)s1	nt	?	nt	0.0%	nt
COc1cc(/C=N/NC(=O)c2ccc3nc[nH]c3c2)cc(OC)c1OC	11.8%	-2.3%	-66.6*	2.7%	6.3%
COC(=O)c1[nH]c2ccccc2c1NC(=O)CN1CCN(c2cccc(Cl)c2)CC1	-14.4%	16.4µM*	-17.2	25.9µM*	-14.2%
CCN1CCN(c2ccc(S(=O)(=O)N3CCCCC3)cc2NC(=O)/C=C/c2ccc(OC(F)F)cc2)CC1	-20.6%	?	-84.0*	?	-10.8%
O=C(c1ccc([N+](=O)[O-])s1)N1CCN(c2ccc(C(F)(F)F)cn2)CC1	-14.9%	16.4µM*	15.2	13µM*	-12.1%
CCCC(c1nnnn1Cc1ccc(OC)cc1)N1CCN(c2ccccc2OC)CC1 (centres undefined)	-17.1%	20.6µM*	8.3	?	-12.7%
COc1cc(OC)cc(C(=O)NCCSC2CCCCC2)c1	-6.7%	-14.9%	9.3	-13.2%	17.0%
O=C(COc1ccccc1)NCCSCc1ccccc1Cl	6.9%	-3.8%	13.7	1.7%	5.2%
CCC(=O)NC(=S)Nc1cc(C(=O)O)ccc1OC	4.4%	-10.6%	-6.8	0.4%	19.1%
Cc1sc2ncnc(SCC(=O)c3ccc4c(c3)OCCO4)c2c1-c1ccccc1	-1.9%	9.2µM*	0.0	6.51µM*	1.1%
COc1ccc(-c2cc3cccc(OC)c3oc2=O)cc1	-11.1%	-0.5%	0.0	-10.4%	-19.7%
